Here are results for nine compounds from PubChem BioAssay (NCI).

This is part of a sample that, as a whole, favours compounds with a hit. Of some 83,000 tested, about 20% had one in any assay.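 The endpoint reported here, percent growth, reads 100 for growth as untreated, 0 for no net growth and -100 for all cells dead.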 Values without a mark were called inactive. Active and inactive are the calls of the source. How the source made its calls: active means growth percent below 10; inactive means the rest.

Some test systems named below: RPMI-8226 leukemia; OVCAR-8 ovarian; OVCAR-5 ovarian; SK-OV-3 ovarian; IGROV1 ovarian; OVCAR-3 ovarian; HS 578T breast; NCI/ADR-RES ovarian; T-47D breast; BT-549 breast; MDA-MB-435 melanoma; SW-620 colon; MCF7 breast; HCT-116 colon; HCC-2998 colon; KM12 colon; OVCAR-4 ovarian.
Holding throughout (assay): NCI-60 one-dose screen, 48 h (100 = growth as untreated, 0 = no growth, -100 = all killed)
Common to all, as to conditions: 10 µM unless noted

With `Oc1ccc(OCCOc2ccc(O)cc2)cc1`, the growth with RPMI-8226 leukemia was 66.9%; with OVCAR-8 ovarian, 42.4%; in the assay with OVCAR-5 ovarian, 69.4%; with SK-OV-3 ovarian, 95.1%; in the assay with IGROV1 ovarian, 71.4%; in the assay on OVCAR-3 ovarian, 70.2%. The growth is 109% in the assay on HS 578T breast; 24.3% with NCI/ADR-RES ovarian; 72.5% in the assay on T-47D breast; 54.7% in the assay on BT-549 breast; 47.2% with MDA-MB-435 melanoma; 50.2% with SW-620 colon. Also, the growth was 55.7% with MCF7 breast, 55.9% in the assay with HCT-116 colon, 47.1% in the assay on HCC-2998 colon and 29.2% with KM12 colon.

Regarding `C=C(C)[C@@H]1CC[C@]2(CN)CC[C@]3(C)[C@H](CC[C@@H]4[C@@]5(C)CCCNC(C)(C)[C@@H]5CC[C@]43C)[C@@H]12`, the growth in the assay with RPMI-8226 leukemia was -43.8% (active); with OVCAR-8 ovarian, -59.6% (active); with OVCAR-5 ovarian it was -23% (active); in the assay with OVCAR-4 ovarian, -70.9% (active); in the assay with SK-OV-3 ovarian, 86.1%; in the assay with IGROV1 ovarian, -81.9% (active). Also, the growth is -85.8% (active) in the assay on OVCAR-3 ovarian; -42.3% (active) with HS 578T breast; -52% (active) with NCI/ADR-RES ovarian; -10.1% (active) with T-47D breast; -96.2% (active) in the assay with MDA-MB-435 melanoma; -84.5% (active) in the assay on SW-620 colon. For the same compound, the growth was -66.1% (active) in the assay with MCF7 breast, -95.5% (active) with HCT-116 colon, -80.6% (active) in the assay on HCC-2998 colon and -85.4% (active) in the assay on KM12 colon.

As to `COc1ccc(C/C(=C(\C)c2ccc(OCCN3CCCC3)cc2)c2ccc(OCCN3CCCC3)cc2)cc1`, the growth with RPMI-8226 leukemia was -20.6% (active); in the assay with OVCAR-8 ovarian it was 64.9%; with OVCAR-5 ovarian it was 77.8%; with OVCAR-4 ovarian, 81.5%; in the assay on SK-OV-3 ovarian, 90.8%; with IGROV1 ovarian, 64.1%. Also, the growth is 29% in the assay on OVCAR-3 ovarian; 66.7% in the assay with HS 578T breast; 78.3% with NCI/ADR-RES ovarian; 77.6% with T-47D breast; -77.2% (active) with MDA-MB-435 melanoma; -35.4% (active) in the assay with SW-620 colon. For the same compound, the growth is -7% (active) with MCF7 breast, 24.9% in the assay on HCT-116 colon, 68.9% in the assay with HCC-2998 colon and 47.9% with KM12 colon.

In the case of `O=C1Nc2ccc(F)cc2/C1=C\c1c(-c2ccccc2)nc2ccccn12`, the growth in the assay with RPMI-8226 leukemia was 86.5%; in the assay with OVCAR-5 ovarian it was 73.7%; in the assay on OVCAR-4 ovarian, 94.6%; with SK-OV-3 ovarian it was 80.7%; with IGROV1 ovarian, 47.6%; with OVCAR-3 ovarian, 66.4%. Further, the growth with HS 578T breast was 71.8%; in the assay on NCI/ADR-RES ovarian, 38.1%; in the assay on T-47D breast, 61.8%; in the assay with BT-549 breast, 65.9%; in the assay on MDA-MB-435 melanoma, -10.1% (active); with SW-620 colon it was 49.8%. For the same compound, the growth with MCF7 breast was 61.3%; in the assay with HCT-116 colon, 63.8%; in the assay with HCC-2998 colon, 93.3%; with KM12 colon it was 45.7%.

`Cc1ccc(-n2nc3c(c(C#N)c2=O)CC(c2ccccc2[N+](=O)[O-])C([N+](=O)[O-])=C3O)cc1` (stereo unspecified): the growth was 99.8% with OVCAR-5 ovarian; 75.2% in the assay with OVCAR-4 ovarian; 86.2% in the assay with IGROV1 ovarian; 87.5% in the assay on OVCAR-3 ovarian; 77.7% with HS 578T breast; 99.8% in the assay on NCI/ADR-RES ovarian. The growth with T-47D breast is 65.5%; in the assay on BT-549 breast it was 93.2%; in the assay on MDA-MB-435 melanoma, 96.7%; in the assay with SW-620 colon it was 89.1%; in the assay on MCF7 breast it was 55.4%; in the assay with HCT-116 colon, 86.9%. Also, the growth is 116% in the assay with HCC-2998 colon and 82.3% in the assay on KM12 colon.

`Cc1nc2ccc(Cl)cn2c1-c1nnc(SCc2ccc([N+](=O)[O-])cc2)o1`: the growth with RPMI-8226 leukemia was 81.9%; with OVCAR-5 ovarian it was 83.7%; in the assay on OVCAR-4 ovarian, 32.5%; with IGROV1 ovarian, 62.3%; in the assay on OVCAR-3 ovarian, 66.8%; in the assay on HS 578T breast, 45.6%. Besides, the growth was 36.1% in the assay on NCI/ADR-RES ovarian; 79.8% in the assay with T-47D breast; 12.9% in the assay with BT-549 breast; 61.2% in the assay on MDA-MB-435 melanoma; 76.1% in the assay with SW-620 colon; 55.2% in the assay on MCF7 breast. For the same compound, the figures for the growth in the assay with HCT-116 colon, in the assay on HCC-2998 colon and with KM12 colon were 58.4%, 83.5% and 72.9%, respectively.

Regarding `COc1cc(NC(=O)CSc2nc3ccc(C)cc3c(=O)n2Cc2ccccc2)cc(OC)c1OC`, the growth in the assay on OVCAR-8 ovarian was 41.3%; in the assay with OVCAR-5 ovarian it was 96.3%; in the assay on OVCAR-4 ovarian, 23.9%; in the assay with SK-OV-3 ovarian, 40%; with IGROV1 ovarian, 74.3%; with OVCAR-3 ovarian it was 43.8%. The growth in the assay on HS 578T breast is 44.9%; in the assay on NCI/ADR-RES ovarian, 66.3%; in the assay with T-47D breast, 22.8%; with BT-549 breast, 53.3%; in the assay with MDA-MB-435 melanoma, 67.3%; with SW-620 colon it was 81.3%. Further, the growth was 71% with MCF7 breast, 43.4% in the assay with HCT-116 colon, 76% in the assay on HCC-2998 colon and 57.9% in the assay with KM12 colon.

Turning to `COc1cc(C2C3=C(COC3=O)N(CCO)c3cc4c(cc32)OCO4)cc(OC)c1OC` (stereo unspecified), the growth in the assay on RPMI-8226 leukemia was 15.2%; with OVCAR-8 ovarian it was 28.4%; with OVCAR-5 ovarian it was 27.7%; with OVCAR-4 ovarian, 28.5%; with SK-OV-3 ovarian, -24.2% (active); with IGROV1 ovarian, 19.1%. For the same compound, the growth was -27.6% (active) in the assay on OVCAR-3 ovarian; -6.37% (active) with HS 578T breast; 27.2% in the assay on NCI/ADR-RES ovarian; 36.7% with T-47D breast; -2.88% (active) in the assay on MDA-MB-435 melanoma; 18.8% in the assay with SW-620 colon. For the same compound, the growth was -6.88% (active) with MCF7 breast, 4.34% (active) in the assay with HCT-116 colon, -13% (active) with HCC-2998 colon and 5.43% (active) in the assay on KM12 colon.

For the compound `COc1cc(C(=O)Nc2cc3c(cc2Oc2cc(C)cc(C)c2)C(=O)N(C)[C@@H](CC(=O)N(C)O)C(=O)N3)c(Br)c(OC)c1OC`, the growth in the assay on RPMI-8226 leukemia was -26.2% (active); with OVCAR-8 ovarian, 0.573% (active); with OVCAR-5 ovarian it was -18.6% (active); with OVCAR-4 ovarian, -33.3% (active); in the assay with SK-OV-3 ovarian it was -0.559% (active); in the assay with IGROV1 ovarian, -22.5% (active). The growth was -35.5% (active) in the assay with OVCAR-3 ovarian; -18.1% (active) in the assay on HS 578T breast; 17.9% with NCI/ADR-RES ovarian; 1.62% (active) in the assay on T-47D breast; -86.2% (active) with MDA-MB-435 melanoma; -2.61% (active) with SW-620 colon. Also, the growth in the assay with MCF7 breast is -14.8% (active); in the assay on HCT-116 colon, -35.5% (active); in the assay on HCC-2998 colon, -45.6% (active); in the assay with KM12 colon, -28.6% (active).
